Only a selection was taken, and hits are over-represented in it overall.
Dicer inh: human Dicer pre-microRNA cleavage inhibition. hit rate 6% among 47,000. cat-ELCCA pre-miR-21 Dicer processing, chemiluminescence; active compounds read high. z-score at 25 µM; in the data active means z-score above about 3, passing the limit was not always enough;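 further: higher signal means more uncleaved substrate so more Dicer inhibition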
Target sequence (Q9UPY3 whole entry, looked up): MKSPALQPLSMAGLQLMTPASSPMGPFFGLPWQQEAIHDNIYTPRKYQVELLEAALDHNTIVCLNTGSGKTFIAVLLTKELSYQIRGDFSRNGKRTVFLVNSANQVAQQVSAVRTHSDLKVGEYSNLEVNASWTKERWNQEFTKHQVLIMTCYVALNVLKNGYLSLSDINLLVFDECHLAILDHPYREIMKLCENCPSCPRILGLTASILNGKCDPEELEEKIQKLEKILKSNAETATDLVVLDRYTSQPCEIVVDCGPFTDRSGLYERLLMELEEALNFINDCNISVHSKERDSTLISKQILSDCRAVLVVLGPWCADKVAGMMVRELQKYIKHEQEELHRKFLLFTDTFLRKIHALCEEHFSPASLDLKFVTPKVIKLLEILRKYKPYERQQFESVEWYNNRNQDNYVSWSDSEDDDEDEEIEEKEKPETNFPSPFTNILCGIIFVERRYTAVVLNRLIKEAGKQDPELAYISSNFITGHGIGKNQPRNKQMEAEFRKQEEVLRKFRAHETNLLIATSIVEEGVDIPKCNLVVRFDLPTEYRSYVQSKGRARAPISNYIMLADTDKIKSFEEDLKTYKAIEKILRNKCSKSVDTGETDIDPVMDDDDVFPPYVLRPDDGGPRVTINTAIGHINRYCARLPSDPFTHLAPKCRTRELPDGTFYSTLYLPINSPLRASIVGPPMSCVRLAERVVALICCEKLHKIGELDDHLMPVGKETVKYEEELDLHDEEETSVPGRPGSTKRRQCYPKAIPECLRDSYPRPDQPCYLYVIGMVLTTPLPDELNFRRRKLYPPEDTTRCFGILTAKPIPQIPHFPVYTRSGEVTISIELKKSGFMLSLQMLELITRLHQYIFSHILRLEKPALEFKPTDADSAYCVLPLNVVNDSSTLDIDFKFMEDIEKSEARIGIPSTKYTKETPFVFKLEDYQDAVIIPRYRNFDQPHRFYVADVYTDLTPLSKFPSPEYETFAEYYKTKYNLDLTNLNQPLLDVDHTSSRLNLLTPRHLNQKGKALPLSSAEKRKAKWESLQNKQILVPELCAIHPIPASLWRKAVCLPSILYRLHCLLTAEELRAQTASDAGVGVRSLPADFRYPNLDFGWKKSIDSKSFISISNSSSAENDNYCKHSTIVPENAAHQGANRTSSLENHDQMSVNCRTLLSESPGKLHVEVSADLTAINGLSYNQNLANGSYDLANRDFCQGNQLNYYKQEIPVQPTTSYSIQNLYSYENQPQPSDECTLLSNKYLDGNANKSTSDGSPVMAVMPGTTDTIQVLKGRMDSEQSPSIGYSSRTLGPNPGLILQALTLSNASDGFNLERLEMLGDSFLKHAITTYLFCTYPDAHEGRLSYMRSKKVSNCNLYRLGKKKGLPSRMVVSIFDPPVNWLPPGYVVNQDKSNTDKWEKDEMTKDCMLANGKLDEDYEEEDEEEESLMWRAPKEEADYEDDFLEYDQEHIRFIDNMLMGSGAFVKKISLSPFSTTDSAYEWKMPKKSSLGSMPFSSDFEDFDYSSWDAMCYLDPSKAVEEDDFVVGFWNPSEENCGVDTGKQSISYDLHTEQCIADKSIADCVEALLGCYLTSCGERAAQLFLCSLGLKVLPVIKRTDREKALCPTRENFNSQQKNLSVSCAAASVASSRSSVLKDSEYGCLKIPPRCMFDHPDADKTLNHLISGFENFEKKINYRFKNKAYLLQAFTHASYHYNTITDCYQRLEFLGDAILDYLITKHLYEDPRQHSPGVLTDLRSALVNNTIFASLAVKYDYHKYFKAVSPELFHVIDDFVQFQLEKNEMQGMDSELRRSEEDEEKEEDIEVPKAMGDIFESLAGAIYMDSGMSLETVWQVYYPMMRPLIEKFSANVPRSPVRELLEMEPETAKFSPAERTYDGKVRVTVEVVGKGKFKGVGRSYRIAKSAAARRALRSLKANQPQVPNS
Large screens that a line does not name were inactive.

COc1ccc(-n2nc3ccc(N)cc3n2)cc1	none
O=C(Cc1ccccc1)N(c1ccc2oc(=O)sc2c1)S(=O)(=O)c1cccs1	Dicer inh 5.4
O=C1c2cccc3cccc(c23)C(=O)C1c1ccccc1	none
CCCc1cc(OC(=O)c2cccnc2Oc2ccccc2)n(C)n1	none
C=CCOc1ccc(C2c3c(oc4ccccc4c3=O)C(=O)N2c2nncs2)cc1OCC (configuration not stated)	none
Cc1nc(-c2ccc3c(c2)OCC3)sc1C(=O)Nc1ccc(N2CCCCC2)cc1	none
Cc1nnc(NC(=O)CSc2ccccn2)s1	none
Cc1ccc(C2C3=C(Nc4c2c(=O)[nH]c(=O)n4C)c2ccccc2C3=O)cc1 (configuration not stated)	none
CCOC(=O)c1sc(-c2ccc(C(F)(F)F)cc2)nc1O	none
Cc1[nH]nc2c1C(c1ccccc1OCc1ccccc1Cl)C(C#N)=C(N)O2 (configuration not stated)	none
Cc1ccc(SCc2cc(=O)[nH]c(Nc3nc(C)c4cccc(C)c4n3)n2)cc1	none
CN1c2ccsc2C(=O)/C(=N\Nc2cccc(C(F)(F)F)c2)S1(=O)=O	none
CN(C)CCNC(=O)c1cc2ccccc2[nH]1	none
O=C1CSC(=O)N1c1ccc(OC(F)(F)F)cc1	none
Cn1c2c(c3ccccc31)C(=O)C(Cn1ccnc1)CC2 (configuration not stated)	none
NC(=O)c1nn2c(c1Cl)NC(c1ccc(Cl)cc1)CC2C(F)(F)F (configuration not stated)	Dicer inh 3.5
O=S(=O)(Nc1nc(SCc2ccc(Cl)cc2)n[nH]1)c1ccc(-c2ccccn2)s1	Dicer inh 3.36
CC(=O)c1cc([N+](=O)[O-])c(Nc2ccccc2)s1	none
Clc1ccc(OCOc2ccc(Cl)cc2Cl)c(Cl)c1	none
FC(F)(F)c1cc(NC(=S)N2CCCCC2CCN2CCOCC2)cc(C(F)(F)F)c1 (configuration not stated)	none
Cc1ccc(C(=O)/C=C/C=C/C=C/N(C)C)cc1	Dicer inh 4.5
COC(=O)c1c(NC(=O)CSc2ncnc3sc(C)c(C)c23)sc2c1CCCC2	none
CC1CCCC(C)N1C(=O)Cn1cc(C(=O)c2ccco2)c2ccccc21 (configuration not stated)	none
CSCCC1Oc2ccc(Br)cc2C2CC(c3ccccc3O)=NN12 (configuration not stated)	Dicer inh 11
CC(=O)Nc1ccc2c(c1)[n+](C)c(C)n2-c1ccccc1	none
CC(Oc1ccc2ccccc2c1I)C(=O)O (configuration not stated)	none
Cc1c(C)c(C)c(CSC2=NCC(C)N2)c(C)c1C (configuration not stated)	Dicer inh 4
CC1=C(C(=O)Nc2cc(C)ccn2)C(c2ccc(F)cc2)C2=C(CC(C)(C)CC2=O)N1 (configuration not stated)	none
COc1ccccc1OCCSc1nc(C)cc(C)n1	none
COc1cc2ccccc2cc1C(=O)Nc1sc2c(c1C(N)=O)CCCC2	none
CC1=N/C(=C/c2ccc(Cl)c(Cl)c2)C(=O)O1	Dicer inh 3.2
NC(=O)COc1ccc(C2c3c(oc4ccccc4c3=O)C(=O)N2Cc2ccc3c(c2)OCO3)cc1 (configuration not stated)	none
CCCCN(CCCC)CCCn1cnc2ncccc2c1=O	none
O=C(Nc1cccc(S(=O)(=O)N2CCOCC2)c1)c1cc2sc3ccccc3c2s1	none
CC(C)(C)OC(=O)C(C)(C)S(=O)(=O)c1ccccn1	none
O=C(Nc1cccc(C(F)(F)F)c1)Nc1cc(C2CC2)nn1-c1ccccc1	none
CC1=NN(c2ccccc2)C(=O)/C1=C\c1ccc(Cl)cc1	none
O=c1oc2ccccc2n1Cc1ccc(Cl)cc1	none
CCOc1ccc2c(c1)C(=O)c1cc(OCC)ccc1-2	none
CC1CN=C(SCc2ccc(Cl)cc2)N1 (configuration not stated)	none
CC(C)(C)C1=CC(=O)C(C(C)(C)C)=CC1=O	none
O=C(Nc1ccc2c(c1)C(=O)OC2)NC1CCCCC1	none
CCOC(=O)c1cnn(-c2ncnc3sc4c(c23)CCN(C(=O)OCC)C4)c1N	none
Cc1cc2n(n1)C(c1sccc1C)Nc1c(C)cccc1-2 (configuration not stated)	none
Cc1ccc(CNC(=S)N(C)C)cc1	none
CSc1ccc(C2C3=C(CC(C)(C)CC3=O)Nc3cc4c(cc32)OCO4)cc1 (configuration not stated)	Dicer inh 5.1
N#Cc1ccc(C2NC(=O)c3ccccc3N2)cc1 (configuration not stated)	none
COc1ccc(OC)c(CN2CCN(Cc3c[nH]c4ccccc34)CC2)c1	none
Cc1nc(-c2cccs2)sc1C(=O)NNC(=O)Nc1ccccc1	none
O=C(CSc1nc2ccccc2c(=O)n1-c1ccc(Cl)c(Cl)c1)c1ccc(F)cc1	none
Cc1nn(-c2ccccc2)c(C)c1C(=O)Nc1cccc(C(F)(F)F)c1	none
CCOC(=O)c1c(NC(=O)CCC(=O)OC)sc2c1CCC2	none
CCOc1ccc2nc(S/C=C/C(=O)c3ccc(CC)cc3)sc2c1	none
C=C1c2cccc(O)c2C(O)=C2C(=O)[C@]3(O)C(O)=C(C(N)=O)C(=O)[C@@H](N(C)C)[C@@H]3[C@@H](O)[C@H]12	Dicer inh 23
C=CCN1C(=O)C2(/C(=C(/O)c3ccc(OC)cc3)C(=O)C(=O)N2CCCOC)c2ccccc21 (configuration not stated)	Dicer inh 3.23
CC(=O)c1cc(Cl)cc(Cl)c1OC(=O)c1ccc([N+](=O)[O-])cc1	none
Cc1ccsc1/C=C/c1noc(-c2ccccc2O)n1	Dicer inh 3.3
CCOC(=O)c1cn(C(=O)c2ccco2)nc1C(F)(F)F	none
CCCCOc1ccc(-c2nnc(N)s2)cc1	none
Cc1cc2c3c(c1)c(O)cc(=O)n3CCC2	none
Cn1cccc1CNCc1ccccn1	none
O=c1oc2ccccc2n1-c1nc2ccccc2o1	Dicer inh 5.63
Cc1ccc2c(c1)C(O)(CC(=O)c1ccc(C)o1)C(=O)N2 (configuration not stated)	none
Cc1cc(Sc2nc(C)cc(C)c2C#N)nc(N)n1	none
CCN(CC)c1ccc(C2Nc3ccccc3-c3cc(C)nn32)cc1 (configuration not stated)	Dicer inh 3.3
O=C1CCC2=C(CCCC2)N1c1ccccc1	none
Cc1c(S(=O)(=O)c2ccc(Cl)cc2)csc1S(=O)(=O)N1CCCC1	Dicer inh 3
O=C(NCc1ccc(S(=O)(=O)Nc2ccc3c(c2)OCCO3)s1)c1ccccc1	Dicer inh 3.23
O=C(CCc1ccc(O)cc1)NNC(=S)NCCc1ccccc1	none
O=c1c(Oc2ccccc2Cl)c(C(F)(F)F)oc2cc(O)ccc12	Dicer inh 3.26
O=C(c1cccc(C(F)(F)F)c1)c1nccc2ccccc12	none
COc1ccc(Oc2c(C(F)(F)F)oc3cc(OC(=O)c4cccs4)ccc3c2=O)cc1	none
O=C(CC1(O)C(=O)N(CCc2ccccc2)c2ccc(Cl)cc21)c1ccccc1O (configuration not stated)	none
CCc1c(C)nc(Nc2nc(C)c3cc(C)c(C)cc3n2)[nH]c1=O	none
Cn1c(N/N=C/c2ccc3ccccc3n2)nc2c1c(=O)n(Cc1ccccc1Cl)c(=O)n2C	none
CCOC(=O)c1ccc(-n2c(=S)[nH]c3ccccc32)cc1	none
COc1ccc(OC)c(S(=O)(=O)c2ccc(Cl)cc2[N+](=O)[O-])c1	Dicer inh 4.2

Compound activity as filed in PubChem BioAssay.
